An excerpt weighted towards active compounds, which were near 4% of everything screened.
MITF act = activators of MITF-driven TRPM1 promoter activity in SK-MEL-5 cells. SK-MEL-5 TRPM1-promoter luciferase, 24 h; % of positive control, neutral wells = 0. activation, % at 12.5 µM. 300,000 compounds, 0.75% hits. AID 588334;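 active = mean activation of at least 80% with every replicate also reaching 80%; inconclusive = mean reaches 80% but some replicate falls short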;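 also: 0% = neutral control wells and 100% = parthenolide positive control wells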
PAX8 reporter = lowers PAX8-driven luciferase in RMG-I cells; RMG-I TPO-luciferase reporter, SteadyGlo, 24 h; inhibition, % at 12.6 µM; 360,000 compounds, 1.2% hits; AID 652154;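 active = mean replicate inhibition at least 60% with every replicate also reaching 60%; inconclusive = only one of the two criteria is met; inactive = mean below 60% and not all replicates reaching 60%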;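 also: luciferase light reporting Pax8 driven TPO promoter activity; plate controls were median of neutral control wells for no effect and mitoxantrone controls for full effect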
Wnt act = Wnt/beta-catenin pathway activation; Wnt/beta-catenin reporter cell assay, activator, plate reader; activation, % at 9.35 µM; 300,000 compounds, 1.2% hits; AID 743398; in the data active = activation above about 30%, passing the limit was not always enough; inconclusive = no clear call, values can overlap the other calls;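 also: 0% = neutral control wells and 100% = positive control wells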
TRPM1 prom inh = MITF TRPM1 promoter inhibition in SK-MEL-5 cells; AID 488899; 330,000 compounds, 0.83% hits; inhibition, % at 12.5 µM; SK-MEL-5 TRPM1 promoter luciferase, 24 h;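 active = mean inhibition across replicates of 60% or more, whatever share of single replicates reaches that level; inconclusive = some that reach 60%, reason not given; inactive = mean inhibition across replicates below 60%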
EWS-Fli block = inhibitors of EWS/Fli oncoprotein transcriptional activity | inhibition, % at 12.6 µM | AID 651661 | 350,000 compounds, 0.67% hits | A673 NR0B1-luciferase reporter, viability-normalised;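 active = mean inhibition of at least 50% after viability correction, with every replicate also passing that limit; inconclusive = mean reaches 50% but only one of two replicates passes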;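 also: firefly luciferase signal divided by Alamar Blue viability fluorescence both relative to DMSO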
esBAF inh = blocks esBAF chromatin remodeling in mouse ES cells. Bmi1-luciferase knock-in reporter, 24 h; 100% = twice the neutral-well signal. reporter increase, % at 12.5 µM. 350,000 compounds, 2% hits. AID 602393; in the data active = activation above about 40%; inconclusive = no clear call, values can overlap the other calls;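 also: 0% = median of the plate's neutral control wells and 100% = double that signal; a rise in the Bmi1 reporter signal indicates esBAF inhibition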
* marks the source's active call; other numbers are inactive results.

`CC1(C)NC(=O)N(CCOCCSc2ccccc2)C1=O` gave MITF act 17, Wnt act 0, TRPM1 prom inh -15, EWS-Fli block -1 and esBAF inh 61*.
`CCOC(=O)c1cc2c(=Cc3ccc(N(C)C)cc3)c3ccccc3n2[n+]1C` gave MITF act -85, PAX8 reporter 20, Wnt act -1, TRPM1 prom inh 86* and EWS-Fli block 1.
`O=C(NCC1(c2ccccc2)CCCC1)C(=O)NCC1(c2ccccc2)CCCC1` gave PAX8 reporter -51, Wnt act -3, TRPM1 prom inh 0 and esBAF inh -2.
CCN1C(=O)S/C(=C/c2ccsc2)C1=O was read as MITF act 38, PAX8 reporter -22, Wnt act 25, TRPM1 prom inh -42 and esBAF inh 5.
Screening CCN(Cc1ccncc1)C(=O)c1cc(COc2ccc(OC)cc2Cl)on1 returned MITF act 77, PAX8 reporter -157, Wnt act 28, TRPM1 prom inh -72, EWS-Fli block -71 and esBAF inh 72*.
Screening CNC(=O)C[C@H]1CC[C@H]2[C@H](COc3ccc(NC(=O)Nc4ccc(Cl)cc4)cc3C(=O)N2C)O1 returned PAX8 reporter -2, EWS-Fli block -11 and esBAF inh 2.
Screening COc1ccc(/C(C)=N/Nc2nncc3ccccc23)cc1 returned MITF act 109*, PAX8 reporter -91, Wnt act 37*, TRPM1 prom inh -106, EWS-Fli block -40 and esBAF inh -3.
For COc1ccc(CN(C)C[C@H]2OCCCC[C@@H](C)Oc3ccc(NC(=O)Nc4ccc(C(F)(F)F)cc4)cc3C(=O)N([C@@H](C)CO)C[C@@H]2C)cc1 the results were PAX8 reporter 30, EWS-Fli block 66* and esBAF inh 3.
C[C@@H]1CCCCO[C@H](CN(C)Cc2ccc(C(F)(F)F)cc2)[C@H](C)CN([C@@H](C)CO)C(=O)c2cc(NS(=O)(=O)c3cccs3)ccc2O1 was read as PAX8 reporter 93*, EWS-Fli block 11 and esBAF inh -1.
For CC(=O)N[C@@H]1CC[C@@H](CCNC(=O)C2CCCCC2)O[C@@H]1CO the results were EWS-Fli block 4.
For CCOC(=O)c1ccc(CC(=O)c2ccc(O)cc2O)o1 the results were MITF act -50, TRPM1 prom inh 49 and esBAF inh 49*.
For CC(C)(C)S(=O)N1Cc2cc(C(=O)N[C@@H]3CCN(Cc4ccccc4)C3)nc(-c3cccc(C#CCC4CCCC4)c3)c2[C@H]1CCO (stereo partly drawn) the results were PAX8 reporter 14 and EWS-Fli block 16.
`O=C(/C=C/Nc1ccc(Oc2ccccc2)cc1)c1ccco1` gave MITF act 75, PAX8 reporter -230, Wnt act 59*, TRPM1 prom inh -79 and EWS-Fli block -36.
CO[C@H]1CN(C)C(=O)c2ccc(NC(=O)c3nc4ccccc4s3)cc2OC[C@@H](C)NC[C@H]1C was read as EWS-Fli block -18 and esBAF inh 4.
Screening C[C@@H]1CCCCO[C@@H](CN(C)C(=O)Nc2ccc3c(c2)OCO3)[C@H](C)CN([C@H](C)CO)C(=O)c2cc(NS(=O)(=O)c3cn(C)cn3)ccc2O1 returned EWS-Fli block 0 and esBAF inh 7.
`Cc1ccc2nc(-c3ccc(NC(=O)CCN4C(=O)c5ccccc5C4=O)cc3)sc2c1` gave MITF act 23, PAX8 reporter -73, Wnt act 17, TRPM1 prom inh -20 and EWS-Fli block 23.
For CCOC(=O)[C@]12CCCC=C1N(Cc1cccc3ccccc13)C(=O)[C@H](CC(=O)N1CCN(C(=O)c3ccco3)CC1)C2 the results were PAX8 reporter 85*, Wnt act -1 and EWS-Fli block 2.
CNC[C@H]1OCCCC[C@@H](C)Oc2ccc(NC(=O)c3ccccc3)cc2C(=O)N([C@@H](C)CO)C[C@@H]1C was read as PAX8 reporter 3, EWS-Fli block 4 and esBAF inh -8.
Screening COCC(=O)N1CC2(C1)[C@@H](c1ccc(-c3ccccc3)cc1)[C@@H](CO)N2C(=O)COC returned EWS-Fli block -3.
Screening Nc1ccccc1-n1nc2ccc3ccccc3c2n1 returned PAX8 reporter -129, Wnt act 55*, EWS-Fli block -55 and esBAF inh 41*.
Screening Cc1cc(C)n2nc(-c3ccc(Cl)cc3)cc2n1 returned MITF act 24, PAX8 reporter -138, Wnt act 34*, TRPM1 prom inh -20, EWS-Fli block -85 and esBAF inh 20.
For O=c1oc(-c2ccccc2)nc2sc3c(c12)CCCC3 the results were MITF act 58, TRPM1 prom inh -61 and esBAF inh 56*.
`C[C@@H]1CN([C@H](C)CO)C(=O)c2cc(C#Cc3ccccc3F)cnc2O[C@H]1CN(C)C(=O)C1CC1` gave EWS-Fli block 6 and esBAF inh 4.
Screening CC(C)(C)c1cc(NC(=O)c2cccs2)no1 returned MITF act 63, PAX8 reporter -151, Wnt act 31*, TRPM1 prom inh -53 and esBAF inh -9.
CC(=O)c1ccc(Sc2nnnn2-c2ccccc2)c([N+](=O)[O-])c1 was read as MITF act -63, PAX8 reporter -17, TRPM1 prom inh 63* and EWS-Fli block 8.
For CC(=O)Oc1ccc(/C=C2/CCc3ccccc3C2=O)cc1 the results were MITF act 75, PAX8 reporter -40, Wnt act 13, TRPM1 prom inh -72, EWS-Fli block 74* and esBAF inh 52*.
For N#Cc1ccc(-c2ccc([C@@H]3[C@H](CO)N4C(=O)CNC[C@@H]34)cc2)cc1 the results were PAX8 reporter -5 and EWS-Fli block -3.
Screening CCCOc1ccc(/C=N/Nc2ccc(C(=O)O)cc2)c(OCCC)c1 returned MITF act 4, PAX8 reporter -13, Wnt act 2, TRPM1 prom inh -4 and EWS-Fli block 5.
For O=C(O)c1ccc(NC2=C(Cl)C(=O)c3ccccc3C2=O)cc1 the results were MITF act -96, PAX8 reporter 83*, Wnt act -21, TRPM1 prom inh 96*, EWS-Fli block inconclusive and esBAF inh 8.
Screening Cc1noc(C)c1NC(=O)Nc1cccc2c1O[C@@H](CN(C)CC1CCCCC1)[C@@H](C)CN([C@H](C)CO)C2=O returned PAX8 reporter -11, EWS-Fli block 9 and esBAF inh -1.

From PubChem
